Measurements as given in PubChem BioAssay (EPA / NIEHS).
Active and inactive are the calls of the source. Rule for the calls: active = hit-call score of the fitted dose curve at least 0.9, where 1 is the maximum; inactive = score below 0.9.

Experiment: APR_HepG2_MitoticArrest_24hr: Apredica 24-hour HepG2 Assay for Mitotic Arrest (AID 2282910)
Conditions: high-content imaging, actives raise or lower the signal
Description: APR_HepG2_24hr is a cell-based, multiplexed-readout assay that uses HepG2, a human liver cell line, with measurements taken at 24 hours after chemical dosing in a 384-well plate.APR_HepG2_MitoticArrest_24hr is one of 10 assay component(s) measured or calculated from the APR_HepG2_24hr assay. It is designed to make measurements of cell phenotype, a form of morphology reporter, as detected with fluorescence intensity signals by HCS Fluorescent Imaging technology.Data from the assay component APR_HepG2_MitoticArrest_24hr was analyzed into 1 assay endpoint. This assay endpoint, APR_HepG2_MitoticArrest_24hr, was analyzed with bidirectional fitting relative to DMSO as the negative control and baseline of activity. Using a type of morphology reporter, measures of protein for gain or loss-of-signal activity can be used to understand the signaling at the pathway-level as they relate to the gene . Furthermore, this assay endpoint can be referred to as a primary readout, because this assay has produced multiple assay endpoints where this one serves a signaling function. To generalize the intended target to other relatable targets, this assay endpoint is annotated to the cell cycle intended target family, where the subfamily is arrest.
Cells were treated with dimethyl sulfoxide (DMSO) as a solvent control at a final concentration of 0.5% v/v or with compounds in DMSO with a resulting final DMSO concentration of 0.5% v/v. Compound treatment was done at concentrations of 0.39, 0.78, 1.56, 3.12, 6.24, 12.5, 25, 50, 100, and 200 uM in duplicate on each plate. Cells were treated with compounds for 1, 24, or 72 hr. Carbonyl […] m-chloro-phenylhydrazone (CCCP) and taxol were used as positive controls for mitochondrial function and cytoskeletal stability, respectively; DMSO served as the negative control for this experiment. Cells were fixed by the direct addition of 50 uL formaldehyde in Hank's Balanced Salt Solution (HBSS) to a final concentration of 3.7%. After incubation in the fixation medium for 30 min at room temperature (293-298 K), cells were rinsed twice with HBSS and treated with cell permeabilization buffer (16 uL of 0.5% Triton X-100) for 10 min at room temperature (293-298 K) before labeling. For mitochondrial membrane potential and mitochondrial measurements, pre-fixed cells were incubated with 50 uL of MitoTracker Red CMXRos (Invitrogen) at a concentration of 250 nM for 30 min before fixation. In the remaining cases, post-fixed cells were labeled by incubation with a multiplexed mixture of primary antibodies in HBSS for 60 min at room temperature (293-298 K) to detect immunoreactivity of c-Jun (1:500), phospho-histone H3 (1:100), phospho-histone H2A.x (1:200), p53 (1:400), alpha-tubulin (1:200) and Hoechst 33342 (2 ug/mL). Cells were labeled for multiplexed imaging on two separate plates: a) Hoechst 33342, MitoTracker Red, phospho-histone H3, and alpha-tubulin, and b) Hoechst 33342, phospho-histone H2A.x, and c-Jun. A final rinse with HBSS (50 uL) was performed before analysis. The primary and secondary antibodies for the proteins were phospho-histone H3 (rabbit anti-phospho-histone H3 and FITC-donkey anti-rabbit IgG), phospho-histone H2A.x (mouse anti-phospho-histone H2A.x and FITC-donkey anti-mouse IgG), c-Jun (rabbit anti-phospho-c-Jun and Cy3-donkey anti-rabbit IgG), p53 (sheep anti-p53 and Cy5-donkey anti-sheep IgG), alpha-tubulin (mouse anti-alpha-tubulin and Cy5-donkey anti-mouse IgG). These antibodies are available as the CellCiphr HepG2 assay kit (Millipore).Digital images of each well were captured using a Cellomics ArrayScan VTI (Thermo Scientific Cellomics) (0.8 NA objective, 0.63x optical coupler, and XF-93 filter set) at 20x magnification. The images were acquired using the autofocus feature of the ArrayScan instrument, which entails the following steps. First, the camera focuses on channel 1 (Hoechst 33342), where nuclei are identified. Second, a Z offset of 1 um is used for capturing mitochondria (MitoTracker Red). […]

Row | SMILES | outcome | AC50
1 | CC(C)O.CC(C)O.OCCN(CCO)CCO.OCCN(CCO)CCO.[Ti] | inactive | 
2 | Oc1cc(Cl)c(Cl)cc1Cl |  | 38.6 µM (active)
3 | O=C(N[C@H]1CN2CCC1CC2)c1ccc2c(c1)OCCO2 | inactive | 
4 | COc1ccccc1N | inactive | 
5 | CCCCCCCCCCCCc1cccc(S(=O)(=O)O)c1 | inactive | 
6 | Clc1cccc(Cl)c1Cl | inactive | 
7 | Oc1c(Cl)cc(Cl)cc1Cl | inactive | 
8 | CN(C)C(=S)S | inactive | 
9 | CC(C)(C)c1ccccc1O | inactive | 
10 | Clc1cccc(Cl)c1 | inactive | 
11 | OCCN(CCO)CCO | inactive | 
12 | N#Cc1cccnc1 | inactive | 
13 | Cc1cc(C)cc(C)c1 | inactive | 
14 | O=C(O)C1(c2ccc3c(c2)OC[C@H](Cc2ccc(-c4ccccc4)cc2)[C@H]3O)CCCC1 | inactive | 
